Data reported in ChEMBL document CHEMBL3988442, “University of Dundee, Small-Polar-MMV Screening Library” (2021).
For some assays here: Potency and affinity values are given separately.

Key:
Parameters in all cases: scale not given: direction of the effect not stated beside the values
[1] = target: Protein translocase subunit SecA (Escherichia coli (strain K12)) (UniProt P10408); assay: Assay to Identify E. coli SecA ATPase Inhibitors; assay type: functional; conditions: 30 µM
[2] = target: T1, Ubiquitin-activating enzyme e1, putative (Leishmania donovani (strain BPK282A1)) (UniProt E9BSI1); assay: Leishmania donovani Ubiquitin Activating Enzyme (LdE1); assay type: functional; conditions: 30 µM
T1 sequence (whole entry): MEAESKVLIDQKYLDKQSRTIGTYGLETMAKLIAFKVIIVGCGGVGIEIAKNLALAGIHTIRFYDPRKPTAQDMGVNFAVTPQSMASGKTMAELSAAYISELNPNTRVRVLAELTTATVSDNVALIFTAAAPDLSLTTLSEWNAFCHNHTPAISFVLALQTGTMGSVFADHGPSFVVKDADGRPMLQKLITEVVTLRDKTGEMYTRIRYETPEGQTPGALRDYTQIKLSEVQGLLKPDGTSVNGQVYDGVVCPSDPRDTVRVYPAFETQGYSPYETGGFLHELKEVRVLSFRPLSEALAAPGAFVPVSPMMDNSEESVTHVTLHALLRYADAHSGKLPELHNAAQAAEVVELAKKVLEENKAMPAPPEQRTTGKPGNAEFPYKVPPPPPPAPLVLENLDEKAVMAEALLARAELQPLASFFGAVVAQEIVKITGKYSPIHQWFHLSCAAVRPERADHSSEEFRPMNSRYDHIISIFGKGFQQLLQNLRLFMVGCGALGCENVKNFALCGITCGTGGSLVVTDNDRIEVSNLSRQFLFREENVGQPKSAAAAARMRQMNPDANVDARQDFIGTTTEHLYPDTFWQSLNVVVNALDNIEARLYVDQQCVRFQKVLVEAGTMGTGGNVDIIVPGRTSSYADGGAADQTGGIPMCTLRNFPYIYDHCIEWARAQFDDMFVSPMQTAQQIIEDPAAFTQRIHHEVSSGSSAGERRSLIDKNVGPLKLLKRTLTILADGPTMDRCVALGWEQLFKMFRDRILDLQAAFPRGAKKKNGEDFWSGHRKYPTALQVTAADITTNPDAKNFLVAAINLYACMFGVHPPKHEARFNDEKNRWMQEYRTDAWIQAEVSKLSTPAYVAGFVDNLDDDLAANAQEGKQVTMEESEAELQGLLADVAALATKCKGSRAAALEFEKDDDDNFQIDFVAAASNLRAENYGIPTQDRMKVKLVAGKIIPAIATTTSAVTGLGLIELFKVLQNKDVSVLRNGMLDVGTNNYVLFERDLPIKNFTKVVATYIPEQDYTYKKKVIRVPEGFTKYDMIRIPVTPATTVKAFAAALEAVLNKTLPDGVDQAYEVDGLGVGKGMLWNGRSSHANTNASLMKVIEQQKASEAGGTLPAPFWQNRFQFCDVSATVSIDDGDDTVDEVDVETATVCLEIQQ

[3] = target: AMP-activated protein kinase, AMPK (Homo sapiens) (UniProt P54646+O43741+P54619+Q9UGJ0+Q9Y478+Q13131+Q9UGI9); assay: AMP-dependent Kinase enzyme assay. An in vitro enzyme assay that detects ADP turnover that is directly proportional to AMPK activity. This uses naive AMPK that is activated during the assay with MK-8722; assay type: functional; conditions: 30 µM
[4] = target: Sialic acid-binding Ig-like lectin 9 (Homo sapiens) (UniProt Q9Y336); assay: Hs-Siglec9 ALPHAscreen SOP 20170721; conditions: 10 µM
Trypanosoma cruzi = assay: Trypanosoma cruzi phosphomannomutase and mannose-1-phosphate guanylyltransferase assay; assay type: functional; conditions: 10 µM
[5] = target: T2, Arginase-2, mitochondrial (Homo sapiens) (UniProt P78540); assay: in vitro enzyme assay to detect the production of urea directly proportional to the activity of Arginase II; assay type: functional; conditions: 33.3 µM; note: in the data most compounds retested in dose-response had high values
T2 sequence (whole entry): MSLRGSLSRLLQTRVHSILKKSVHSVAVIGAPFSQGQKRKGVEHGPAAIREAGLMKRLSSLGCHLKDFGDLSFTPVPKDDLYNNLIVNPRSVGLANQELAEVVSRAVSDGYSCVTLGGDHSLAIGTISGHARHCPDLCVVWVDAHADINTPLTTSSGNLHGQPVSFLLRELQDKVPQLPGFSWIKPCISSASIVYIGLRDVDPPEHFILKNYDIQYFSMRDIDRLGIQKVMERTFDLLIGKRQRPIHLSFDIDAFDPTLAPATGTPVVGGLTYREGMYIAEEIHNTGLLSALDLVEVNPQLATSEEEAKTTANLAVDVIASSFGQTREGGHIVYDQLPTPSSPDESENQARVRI

[6] = target: T3, Proteasome subunit beta (Trypanosoma cruzi) (UniProt O96673); assay: Trypanosoma cruzi proteasome chymotrypsin-like activity (TcProtChymo) assay.; note: in the data most compounds retested in dose-response had high values; assay type: functional; conditions: 9.37 µM
T3 sequence (whole entry): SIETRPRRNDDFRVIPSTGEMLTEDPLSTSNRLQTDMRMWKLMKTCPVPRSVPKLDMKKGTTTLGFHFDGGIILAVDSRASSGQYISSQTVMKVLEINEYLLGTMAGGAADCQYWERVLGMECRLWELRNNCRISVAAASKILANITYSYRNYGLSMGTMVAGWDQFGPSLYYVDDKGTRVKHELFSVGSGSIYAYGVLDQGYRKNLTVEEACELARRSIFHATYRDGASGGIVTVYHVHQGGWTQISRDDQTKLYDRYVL

Homo sapiens = organism: Homo sapiens; assay: To identify inhibition of the IFN signalling (Jak-Stat) pathway via expression of an eGFP reporter gene under the control of an IFN-stimulated response element (ISRE) containing MxA promoter.; assay type: functional; conditions: 30 µM
[7] = target: T4, Tyrosyl-tRNA synthetase, putative (Trypanosoma cruzi (strain CL Brener)) (UniProt Q4DSP6); assay: Trypanosoma cruzi tyrosyl tRNA synthetase (TcYRS) _High Tyrosine SOP; assay type: functional; conditions: 30 µM; note: in the data most compounds retested in dose-response had high values
T4 sequence (whole entry): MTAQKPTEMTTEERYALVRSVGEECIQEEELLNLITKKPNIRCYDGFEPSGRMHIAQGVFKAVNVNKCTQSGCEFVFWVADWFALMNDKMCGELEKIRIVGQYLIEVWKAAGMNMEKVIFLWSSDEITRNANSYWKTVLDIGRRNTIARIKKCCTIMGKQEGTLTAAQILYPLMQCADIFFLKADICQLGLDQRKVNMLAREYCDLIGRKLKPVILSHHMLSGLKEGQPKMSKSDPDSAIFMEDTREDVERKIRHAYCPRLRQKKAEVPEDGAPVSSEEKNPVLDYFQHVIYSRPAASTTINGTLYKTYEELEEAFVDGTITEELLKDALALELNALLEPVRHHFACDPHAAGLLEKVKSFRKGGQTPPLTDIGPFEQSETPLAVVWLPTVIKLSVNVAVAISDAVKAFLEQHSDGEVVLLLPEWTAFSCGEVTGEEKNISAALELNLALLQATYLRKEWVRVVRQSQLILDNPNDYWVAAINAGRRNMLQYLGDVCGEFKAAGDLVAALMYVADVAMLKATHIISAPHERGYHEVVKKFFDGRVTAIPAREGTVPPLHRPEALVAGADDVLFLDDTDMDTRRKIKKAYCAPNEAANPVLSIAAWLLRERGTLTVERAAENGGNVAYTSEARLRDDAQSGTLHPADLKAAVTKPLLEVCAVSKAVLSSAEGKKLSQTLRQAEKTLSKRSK

[8] = target: T4, Tyrosyl-tRNA synthetase, putative (Trypanosoma cruzi (strain CL Brener)); assay: Trypanosoma cruzi tyrosyl tRNA synthetase (TcYRS) SOP; assay type: functional; conditions: 30 µM
[9] = target: Chromo domain-containing protein 1 (Saccharomyces cerevisiae (strain ATCC 204508 / S288c) (Baker's yeast)) (UniProt P32657); assay: ScCHD-1 Enzyme Inhibition Assay; assay type: functional; conditions: 30 µM; note: in the data most compounds retested in dose-response had high values
Sequence of Chromo domain-containing protein 1 (Saccharomyces cerevisiae (strain ATCC 204508 / S288c) (Baker's yeast)) (P32657 whole entry, the tested form may be a part): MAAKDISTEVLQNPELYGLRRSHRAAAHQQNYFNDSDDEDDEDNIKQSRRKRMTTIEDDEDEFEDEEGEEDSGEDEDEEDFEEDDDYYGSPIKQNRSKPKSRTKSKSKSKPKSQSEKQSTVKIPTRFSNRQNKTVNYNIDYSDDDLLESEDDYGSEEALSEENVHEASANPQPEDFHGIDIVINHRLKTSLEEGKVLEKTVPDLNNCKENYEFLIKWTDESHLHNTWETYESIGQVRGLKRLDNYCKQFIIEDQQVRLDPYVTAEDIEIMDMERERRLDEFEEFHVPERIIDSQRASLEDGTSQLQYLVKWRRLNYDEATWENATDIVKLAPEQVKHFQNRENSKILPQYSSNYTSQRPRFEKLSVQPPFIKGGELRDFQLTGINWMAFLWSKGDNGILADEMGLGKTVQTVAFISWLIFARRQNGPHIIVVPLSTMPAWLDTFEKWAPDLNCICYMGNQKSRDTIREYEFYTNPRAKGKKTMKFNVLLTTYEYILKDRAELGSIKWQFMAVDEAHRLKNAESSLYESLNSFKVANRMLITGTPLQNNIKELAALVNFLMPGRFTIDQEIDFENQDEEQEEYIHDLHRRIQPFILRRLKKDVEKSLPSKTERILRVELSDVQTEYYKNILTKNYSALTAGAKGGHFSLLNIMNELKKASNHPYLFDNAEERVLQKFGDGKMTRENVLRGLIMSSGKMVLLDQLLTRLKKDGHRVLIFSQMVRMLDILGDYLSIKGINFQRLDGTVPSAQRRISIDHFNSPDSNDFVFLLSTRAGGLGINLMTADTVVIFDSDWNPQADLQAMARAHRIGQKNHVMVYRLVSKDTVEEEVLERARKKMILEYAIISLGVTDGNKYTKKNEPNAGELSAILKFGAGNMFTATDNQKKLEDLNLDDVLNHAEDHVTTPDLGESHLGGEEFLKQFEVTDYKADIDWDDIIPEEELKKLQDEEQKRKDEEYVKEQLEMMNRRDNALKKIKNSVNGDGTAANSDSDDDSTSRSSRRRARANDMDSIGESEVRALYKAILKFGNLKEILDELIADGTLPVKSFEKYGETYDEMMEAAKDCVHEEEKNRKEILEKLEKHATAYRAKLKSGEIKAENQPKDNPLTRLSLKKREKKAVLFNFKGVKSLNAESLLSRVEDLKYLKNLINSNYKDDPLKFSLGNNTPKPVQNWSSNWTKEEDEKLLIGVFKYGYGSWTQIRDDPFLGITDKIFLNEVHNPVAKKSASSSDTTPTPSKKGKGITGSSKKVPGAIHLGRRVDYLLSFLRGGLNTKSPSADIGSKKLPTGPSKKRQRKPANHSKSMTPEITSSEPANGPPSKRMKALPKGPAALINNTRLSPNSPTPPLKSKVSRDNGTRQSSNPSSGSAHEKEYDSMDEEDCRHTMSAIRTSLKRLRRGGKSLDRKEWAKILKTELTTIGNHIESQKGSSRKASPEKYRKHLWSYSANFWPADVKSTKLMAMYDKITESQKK

Sequence of Sialic acid-binding Ig-like lectin 9 (Homo sapiens) (Q9Y336 whole entry): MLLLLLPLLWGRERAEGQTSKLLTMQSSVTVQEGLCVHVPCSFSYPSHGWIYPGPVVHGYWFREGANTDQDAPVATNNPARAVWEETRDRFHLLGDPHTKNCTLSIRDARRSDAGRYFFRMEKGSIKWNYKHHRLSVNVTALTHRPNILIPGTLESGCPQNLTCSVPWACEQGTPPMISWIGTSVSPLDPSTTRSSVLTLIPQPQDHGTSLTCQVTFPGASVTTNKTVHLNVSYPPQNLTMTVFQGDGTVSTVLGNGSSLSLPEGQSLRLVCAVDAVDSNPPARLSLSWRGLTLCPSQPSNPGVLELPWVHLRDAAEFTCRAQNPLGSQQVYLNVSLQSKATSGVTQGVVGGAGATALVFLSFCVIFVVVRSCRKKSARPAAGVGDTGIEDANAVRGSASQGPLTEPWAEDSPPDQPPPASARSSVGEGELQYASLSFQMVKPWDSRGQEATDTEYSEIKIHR
Sequence of Protein translocase subunit SecA (Escherichia coli (strain K12)) (P10408 whole entry): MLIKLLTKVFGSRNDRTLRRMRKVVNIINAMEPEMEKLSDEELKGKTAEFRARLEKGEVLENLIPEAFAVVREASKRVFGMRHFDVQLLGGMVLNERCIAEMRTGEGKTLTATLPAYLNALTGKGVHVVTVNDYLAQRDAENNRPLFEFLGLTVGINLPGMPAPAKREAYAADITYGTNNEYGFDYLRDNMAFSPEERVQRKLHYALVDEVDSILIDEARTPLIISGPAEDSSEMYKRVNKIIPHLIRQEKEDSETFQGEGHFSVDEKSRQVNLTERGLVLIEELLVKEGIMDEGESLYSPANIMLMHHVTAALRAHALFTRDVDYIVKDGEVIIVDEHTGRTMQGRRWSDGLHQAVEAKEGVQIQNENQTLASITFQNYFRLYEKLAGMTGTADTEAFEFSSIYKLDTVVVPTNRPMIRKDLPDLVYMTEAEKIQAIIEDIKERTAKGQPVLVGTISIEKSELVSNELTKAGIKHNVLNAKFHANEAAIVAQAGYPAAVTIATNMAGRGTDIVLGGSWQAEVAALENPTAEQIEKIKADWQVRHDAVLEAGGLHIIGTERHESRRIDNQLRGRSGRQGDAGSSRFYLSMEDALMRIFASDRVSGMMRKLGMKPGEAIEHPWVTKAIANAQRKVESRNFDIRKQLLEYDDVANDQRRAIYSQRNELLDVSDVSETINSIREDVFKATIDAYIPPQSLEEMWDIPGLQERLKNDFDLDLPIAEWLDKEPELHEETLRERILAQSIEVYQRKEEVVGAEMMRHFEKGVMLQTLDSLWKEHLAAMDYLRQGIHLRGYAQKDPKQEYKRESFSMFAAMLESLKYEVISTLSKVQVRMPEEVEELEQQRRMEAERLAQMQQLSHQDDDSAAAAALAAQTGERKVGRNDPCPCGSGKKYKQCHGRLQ

Row | Structure (SMILES) | Percent Effect [1] | Percent Effect [2] | Percent Effect [3] | Percent Effect [4] | Percent Effect (Trypanosoma cruzi) | Percent Effect [5] | Percent Effect [6] | Percent Effect (Homo sapiens) | Percent Effect [7] | Percent Effect [8] | Percent Effect [9]
1 | Cc1ccc(NC2CCN(C(=O)c3cccc(F)c3F)CC2)nn1 | 0.567% | -6.33% | 2.51% | 4.94% | 0.308% | -0.645% | 1.54% | 10.2% | 4.17% | 5.06% | -24.5%
2 | Cc1cncc(C(=O)N2CCC(Cn3cc(-c4ccsc4)nn3)CC2)c1 | -2.48% | 2.7% | 0.205% | 2.1% | -3.86% | -0.476% | 11.6% | 7.16% | 1.59% | 9.76% | -1.22%
3 | CC(C)c1ccsc1C(=O)N1CCCN(Cc2cscn2)CC1 | -1.52% | 2.6% | -0.162% | -7.44% | 0.686% | -2.32% | 19.8% | 21.5% | 18.1% | 32.9% | -19.8%
4 | CC(=O)N1CC(=O)N(c2cnn(C)c2)CC12CCN(Cc1ccsc1)C2 (configuration not stated) | -5.9% | 2.7% | -4.89% | 3.54% | -6.05% | -1.25% | 18.3% | 13.5% | 3.96% | 3.66% | -3.49%
5 | Cc1ccccc1CN1CCC(NCC2CNc3ccnn3C2)CC1 (configuration not stated) | -0.777% | 0% | -17.1% | -4.24% | 1.27% | 1.24% | 11.4% | -3.35% | 6.45% | 13.6% | -5.59%
6 | CCOC(=O)CCC(=O)NC(C)c1ccc(NC(=O)CC)cc1 (configuration not stated) | -1.67% | 7.89% | 2.06% | -5.73% | -1.66% | 1.18% | 9.88% | 6.92% | 6.38% | 13% | -3.37%
7 | O=C(NC1CCS(=O)(=O)C1)N1CCN(c2cnccn2)CC1 (configuration not stated) | -3.53% | 24.3% | -10.3% | 4.95% | 1.58% | -3.14% | 11.1% | 15.6% | 4.95% | 6.1% | -6.05%
8 | Cc1ccoc1C(=O)N1CCO[C@H]2[C@H](OCC3CCOCC3)CC[C@@H]21 | -3.5% | 5.33% | -1.93% | 2.92% | 5.02% | -48.9% | -0.513% | -9.79% | 2.08% | -5% | -3.9%
9 | O=C(Cc1ccc(-n2cccn2)cc1)N1CCCC(n2cccn2)C1 (configuration not stated) | -9.35% | 10.4% | -6.09% | -18.3% | 11.5% | -1.9% | 13.8% | -3.32% | 6.67% | 11.8% | -20%
10 | O=C(NCc1nnc2ccccn12)N1CCc2sccc2C1 | -3.42% | -6.33% | 6.9% | 2.84% | -1.33% | 1.94% | 7.89% | 11.1% | 2.08% | 7.59% | -7.88%
11 | Cn1ccc(-c2cc(C(=O)N3CCOCC3)c3ccccn23)n1 | 1.94% | 10.8% | 19.9% | 17.5% | -8.5% | 2.87% | 12.7% | 35.5% | -4.32% | 2.56% | -7.76%
12 | COCc1nc(CN2CCC3(CCCO3)CCC2=O)no1 (configuration not stated) | -7.29% | 5.33% | -4.46% | 6.25% | 7.3% | -2.6% | 12% | 10.4% | 6.01% | 3.7% | -5.51%
13 | CCS(=O)(=O)CCN1CCCC1c1noc(C2CC2)n1 (configuration not stated) | -0.786% | 20.2% | -7.83% | -3.74% | -4.44% | 0% | 6.63% | 38.5% | -0.493% | -34.2% | -7.2%
14 | CCc1nc(C2CCCN(C(=O)c3cccc4c3ccn4C)C2)no1 (configuration not stated) | -2.43% | -5.41% | 1.08% | 3.25% | 5.29% | -6.47% | 5.92% | 17.1% | 3.96% | 3.66% | -0.759%
15 | CS(=O)(=O)N1CCC(O)(Cn2c(C3CC3)nc3ccccc3c2=O)CC1 | -6.42% | 1.35% | 8% | 2.72% | -4.35% | -0.232% | 5.77% | 11.6% | -1.07% | -3.9% | 7%
16 | CN(C)c1ccc(CCNC(=O)NCc2ccc(N(C)C)nc2)cc1 | -3.23% | 13.5% | 0.0846% | 11.2% | 1.98% | -5.21% | -4.14% | 5.54% | 7.39% | 18.5% | -9.13%
17 | CCn1nc(C)c2nnn(CC(=O)Nc3cccc(Cl)c3)c(=O)c21 | -4.67% | -6.67% | 1.25% | 3.3% | 4.13% | -5.11% | 12.9% | -22.7% | 6.35% | 7.69% | -7%
18 | CC(C(=O)N1CCCN(Cc2ccc(C#N)cc2)CC1)n1ccnc1 (configuration not stated) | -3.9% | 15.8% | -24.4% | -5.95% | -6.01% | 1.15% | 17.2% | 29.1% | 4.41% | 12.2% | -7.57%
19 | N#Cc1ncn(CC(=O)Nc2cc(Cl)ccc2F)n1 | -7.02% | 13.7% | 6.62% | 0.779% | 1.59% | -4.79% | 1.8% | -12.8% | 3.12% | 6.17% | 1.6%
20 | Cc1csc(C2CCCCN2C(=O)CN(C)Cc2ccccc2)n1 (configuration not stated) | -1.2% | -1.27% | 11% | 7.48% | -1.33% | 3.23% | 0.515% | -0.936% | 1.04% | 2.53% | 7.65%
21 | Fc1ccc2[nH]c(C3CCCN3CCc3ccccn3)nc2c1 (configuration not stated) | -0.354% | 8.22% | -4.31% | 9.65% | 1.98% | -1.2% | 18.6% | -28.3% | 13.5% | 23.5% | 2.89%
22 | Cc1cccc(C(=O)N2C[C@@H]3OCCN(c4ncccn4)[C@@H]3C2)n1 | -4.13% | 5.33% | -3.52% | 4.37% | -2.7% | -8.78% | 7.35% | -6.79% | 5.21% | 0% | 0.315%
